In the library only some 2% were active in any assay of this set; here they are far more common.
NadD block = NadD (S. aureus) enzyme inhibition | purified NadD enzyme, colorimetric absorbance read-out | inhibition, % at 20 µM | 360,000 tested, 0.78% active; in the data active = inhibition above about 26%
HGIII-sPLA2 inh = Blocks human group III sPLA2 activity; QFRET BODIPY PC-A2 liposome hydrolysis, fluorescence; inhibition, % at 12.2 µM; 370,000 tested, 0.56% active; AID 743126;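 active = inhibition above mean plus 3 SD of compounds lying within the high and low control bounds, cut at about 19% in these data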;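 also: 0% = median of test compound wells and 100% = no enzyme DMSO wells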
Target sequence (Q9NZ20 whole entry, looked up): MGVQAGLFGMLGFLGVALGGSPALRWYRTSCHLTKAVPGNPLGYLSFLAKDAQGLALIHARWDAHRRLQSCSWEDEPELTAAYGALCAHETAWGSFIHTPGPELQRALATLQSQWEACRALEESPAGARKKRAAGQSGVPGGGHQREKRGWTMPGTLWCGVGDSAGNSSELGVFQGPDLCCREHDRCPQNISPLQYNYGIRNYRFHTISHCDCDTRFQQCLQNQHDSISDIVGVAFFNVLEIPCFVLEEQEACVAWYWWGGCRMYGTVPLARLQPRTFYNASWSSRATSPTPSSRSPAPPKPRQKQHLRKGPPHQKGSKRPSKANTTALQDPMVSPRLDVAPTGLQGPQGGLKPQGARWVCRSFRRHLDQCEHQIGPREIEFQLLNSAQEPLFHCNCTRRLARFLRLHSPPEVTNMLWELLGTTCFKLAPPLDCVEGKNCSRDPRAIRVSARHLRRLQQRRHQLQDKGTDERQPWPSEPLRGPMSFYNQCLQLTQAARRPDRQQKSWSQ
DAGLB inhibitor = blocks human DAGLB lipase activity; 340,000 tested, 0.059% active; Q8NCG7; HEK293T DAGLB membrane lysate, EnzChek fluorogenic substrate; inhibition, % at 5.17 µM; in the data active = inhibition above about 34%;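 also: 0% = enzyme with vehicle and 100% = wells lacking enzyme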
Neddyl block = blocks human cullin neddylation; TR-FRET cullin neddylation, biochemical; inhibition, % at 25 µM; 360,000 tested, 0.58% active; AID 651699; in the data active = inhibition above about 36%
ARNT TACC3 PPI = disruptors of human ARNT/TACC3 interaction; inhibition, % at 9.99 µM; 390,000 tested, 0.66% active; AlphaScreen His-ARNT PAS-B/GST-TACC3 binding, luminescence; TACC3 fragment carries E629A point mutation; Q9Y6A5; AID 623870;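 active = mean inhibition of replicates at least 50% and at least half of replicates each reaching 50%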;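 also: 0% = complete ARNT plus TACC3 wells and 100% = ARNT alone without TACC3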
Neddyl conf = cullin neddylation inhibition, confirmation. shares compounds with Neddyl block. TR-FRET cullin neddylation biochemical assay. calls only at 25 µM. 1,800 tested, 13% active. AID 652217; in the data active = inhibition above about 40%;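 also: neddylation substrate is the cullin 1 ring ligase complex with SKP2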
* marks the source's active call; other numbers are inactive results; i = inactive; nt = no result given; + = active, no number.

SMILES	NadD block	HGIII-sPLA2 inh	DAGLB inhibitor	Neddyl block	ARNT TACC3 PPI	Neddyl conf
CCc1ccc2oc(-c3ccc(OC)cc3)cc(=Nc3cccc(C(=O)O)c3)c2c1	24	-1	-7	43*	-5	i
O=C(CC(F)(F)F)N1C[C@@H]2[C@H](c3ccccc31)[C@@H](CO)N2C(=O)c1cccnc1	nt	nt	nt	nt	6	nt
CC(C)NC(=O)Nc1ccc2c(c1)C(=O)N([C@H](C)CO)C[C@@H](C)[C@H](CN(C)C)OCCCC[C@@H](C)O2	nt	nt	nt	nt	-7	nt
C[C@H](CO)N1C[C@H](C)[C@H](CN(C)CC2CC2)Oc2cc(/C=C/c3ccccc3)ccc2S1(=O)=O	nt	nt	nt	nt	10	nt
CCNC(=S)N(CCN(C)C)Cc1cc2cc(OCC)ccc2[nH]c1=O	-1	1	1	41*	-7	i
Nc1nc2n(n1)C(c1cccc(Br)c1)CC(c1ccc(F)cc1)N2 (configuration not stated)	5	4	7	39*	-5	i
CCNC(=O)[C@@H]1[C@@H](CO)[C@@H]2Cn3c(ccc(C4=CCCC4)c3=O)[C@H]1N2C(=O)CC	nt	nt	nt	nt	1	nt
O=C(CCSc1nc2ccccc2s1)N/N=C/c1c(O)ccc2ccccc12	30*	4	14	-82	7	nt
O=C(CNC(=O)c1ccccc1Br)N/N=C/c1cc(Br)ccc1O	1	-27	14	15	nt	nt
CO[C@@H]1CN(C)C(=O)c2ccc(NS(=O)(=O)c3cn(C)cn3)cc2OC[C@@H](C)N(C)C[C@H]1C	nt	nt	nt	nt	-2	nt
CCCNC(=O)N(C)C[C@H]1Oc2cc(-c3cncnc3)ccc2S(=O)(=O)N([C@@H](C)CO)C[C@@H]1C	nt	nt	nt	nt	5	nt
CC(C)c1cn(CC[C@@H]2CC[C@H](NS(=O)(=O)Cc3ccccc3)[C@@H](CO)O2)nn1	nt	nt	nt	nt	-32	nt
COc1ccc(/C=C(/NC(=O)c2ccccc2)C(=O)NCCCn2ccnc2)cc1OC	0	-1	1	-10	5	nt
O=C(O)CCCCCNS(=O)(=O)c1cccc2c1C(=O)c1ccccc1C2=O	-6	1	1	-61	58*	nt
CCOC(=O)C1CCN(C(=O)COc2ccc3c(C)cc(=O)oc3c2)CC1	-6	8	1	42*	-1	i
CC(=O)N1CC[C@@H]2[C@H]1c1cc(-c3cccc(F)c3)ccc1N(C)[C@@H]2CO	nt	nt	nt	nt	-7	nt
COc1c2ccccc2nc2ccccc12	1	5	3	nt	11	nt
Cc1ccc(-c2cc3nc(C)cc(C)n3n2)cc1	-2	3	-3	47*	5	i
CC(CCc1ccccc1)NC(=O)COC(=O)c1cccc(N(C)C)c1 (configuration not stated)	-4	2	-1	46*	-3	i
COc1ccc(C(=O)OCC(=O)Nc2nnc(-c3ccccc3)o2)cc1	8	-1	2	12	nt	nt
C/C(=N\NC(=O)c1ccccc1-n1cccc1)c1ccccn1	-3	-22	-2	9	nt	nt
CN(c1ccccc1)S(=O)(=O)c1cccc(C(=O)Nc2ccc(N3CCOCC3)cc2)c1	7	-8	6	3	10	nt
NC(=O)NC(=O)CN1c2cccc3cccc(c23)S1(=O)=O	8	0	-1	29	6	nt
CCOC(=O)C1=C(COC(=O)/C=C/c2ccc(SC)cc2)NC(=O)NC1C (configuration not stated)	-7	1	-2	51*	-1	nt
COc1cccc(/C=N/c2oc(-c3ccccc3)cc2C#N)c1O	3	2	3	46*	1	i
SMILES	NadD block	HGIII-sPLA2 inh	DAGLB inhibitor	Neddyl block	ARNT TACC3 PPI	Neddyl conf
Cc1ccc(-c2ccc(C(=O)Nc3ccccc3)o2)c2ccccc12	10	0	-12	40*	4	i
COc1ccccc1-c1ccc2nnc(SC)n2n1	-3	0	3	43*	0	i
COc1cc(NC(=O)c2cccnc2)c(Cl)cc1NC(=O)c1ccc(Cl)cc1	-6	-1	2	nt	-2	nt
O=C(NC1CCCCC1)N(CCO)Cc1cc2cc3c(cc2[nH]c1=O)OCCO3	-2	2	-1	44*	-3	i
CCN(CCC#N)c1ccc(/C=N/Nc2nc(C)cc(=O)[nH]2)c(C)c1	-3	4	1	41*	-2	i
Cc1cc(C)n2nc(-c3cnn(C)c3C(F)(F)F)cc2n1	-2	5	-1	42*	20	+
COc1ccc(-c2cc(C(=O)NC3CCCC3)c3ccccc3n2)cc1OC	-8	-1	-3	40*	21	i
COc1ccc(C(=O)N/N=C/c2ccccn2)cc1OC	-5	6	0	-7	41	nt
O=C1CS/C(=N\N=C\c2ccco2)N1c1ccccc1	1	-6	2	42*	2	i
c1cncc(CNc2ncnc3ccc(-c4ccoc4)cc23)c1	-7	9	0	17	-4	nt
Cc1cc(NC(=O)c2cc(-c3cccnc3)nc3c(C)c(C)ccc23)no1	8	2	0	nt	0	nt
COc1ccc(C2CC(c3ccc(OC)cc3)n3nc(NC(=O)c4ccco4)nc3N2)cc1 (configuration not stated)	20	6	3	39*	0	i
Cn1cc(-c2cccc(Cl)c2)cc(C#N)c1=O	3	-1	1	39*	1	i
COc1ccc(-c2c(C)nn3c(NC4CCCC4)cc(C)nc23)cc1OC	-3	5	0	48*	2	i
O=C(O)c1ccc(/C=N/NC(=O)c2cc3c(ccc4ccccc43)o2)cc1	7	3	0	43*	0	i
C[C@H](CO)N1C[C@H](C)[C@@H](CN(C)CC2CC2)Oc2cc(-c3cccc(C#N)c3)ccc2S1(=O)=O	nt	nt	nt	nt	-1	nt
CCCc1cc(=O)oc2c(C)c3occ(C)c3cc12	-1	13	-9	40*	-3	i
CCOC(=O)c1c(NC(=O)COC(=O)c2nccnc2N)sc(C(=O)N(C)C)c1C	3	-4	-1	45*	-1	i
C[C@H]1CCCCO[C@H](CN(C)C(=O)Nc2ccccc2)[C@@H](C)CN([C@@H](C)CO)C(=O)c2cc(NS(=O)(=O)c3cccs3)ccc2O1	nt	nt	nt	nt	-2	nt
CCCC(=O)N(C1CC(C)C(C#N)(C#N)C1(C#N)C#N)N(C)C (configuration not stated)	8	13	3	53*	-3	nt
C[C@H](CO)N1C[C@H](C)[C@H](CN(C)Cc2ccc(C(=O)O)cc2)OCCCC[C@H](C)Oc2ccc(NC(=O)CCCN(C)C)cc2C1=O	nt	nt	nt	nt	4	nt
Cc1cccnc1NC(=S)Nc1ncccc1C	-3	2	-4	21	8	nt
O=C(NCC1(N2CCCCC2)CCCCC1)c1ccc(NS(=O)(=O)c2ccccc2)cc1	-5	1	-2	7	+	nt

Assay outcomes as filed in PubChem.
